These results are taken from PubChem BioAssay (EPA / NIEHS).

Records with an inconclusive call do not appear. Activity calls are given as the source filed them. Rule for the calls, unless noted: active = hit-call score of the fitted dose curve at least 0.9, where 1 is the maximum; inactive = score below 0.9.

Assay [1] is described as follows: CCTE_Mundy_HCI_Cortical_Synap_Neur_Matur_BPCount: CCTE's Synaptogenesis and Neurite Maturation Assay in rat cortical cells for Branch Point Count, Mundy Lab (AID 2284211). In short, it runs like this:
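HCI read-out of branch points from MAP2/synaptophysin/Hoechst immunofluorescence; rat cortical cultures, AraC DIV 5, dosing DIV 7, fixed DIV 12; fit in positive direction vs DMSO baseline.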

A short description of assay [2]: CCTE_Mundy_HCI_Cortical_NOG_NeuriteCount: CCTE's Neurite Outgrowth Assay in rat cortical cells for Neurite Count, Mundy Lab (AID 2284212).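 Note: cells fixed about two days after chemical exposure began.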 An outline of the steps:
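Rat cortical primary cells; compound added 2 h post-plating, 1/10 dilution of working solution. Anti-betaIII-tubulin/AF488 ICC; ArrayScan neurite count vs DMSO.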

Assay [3] is described as follows: CCTE_Mundy_HCI_Cortical_NOG_NeuriteLength: CCTE's Neurite Outgrowth Assay in rat cortical cells for Neurite Length, Mundy Lab (AID 2284213). In short, it runs like this:
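First, rat primary cortical cells were plated and, 2 h later, given test chemical as a 1/10 dilution. Finally, βIII-tubulin immunostaining enabled automated imaging of neurite length.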

Assay [4] can be described thus: CCTE_Mundy_HCI_Cortical_Synap_Neur_Matur_NeuriteLength: CCTE's Synaptogenesis and Neurite Maturation Assay in rat cortical cells for Neurite Length, Mundy Lab (AID 2284214). An outline of the steps: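 Cultures of rat primary cortical cells received chemical at DIV 7 and were fixed at DIV 12, after glial arrest with AraC at DIV 5. Neurite length was measured by automated imaging of MAP2 immunofluorescence.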

A short description of assay [5]: CCTE_Mundy_HCI_Cortical_Synap_Neur_Matur_NeuriteSpotCountPerNeuron: CCTE's Synaptogenesis and Neurite Maturation Assay in rat cortical cells for Neurite Spot Count per Neuron Count, Mundy Lab (AID 2284215). In short, it runs like this:
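High-content imaging counts synaptophysin puncta along MAP2-labelled neurites per neuron after chemical exposure of rat cortical cells from DIV 7 to termination at DIV 12 (AraC added DIV 5). Loss of signal relative to DMSO.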

Assay [6] is described as follows: CCTE_Mundy_HCI_Cortical_Synap_Neur_Matur_SynapseCount: CCTE's Synaptogenesis and Neurite Maturation Assay in rat cortical cells for Synapse Count, Mundy Lab (AID 2284218). In short, it runs like this: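 Cells were plated, allowed 2 hr to attach, treated with AraC at DIV 5, then exposed to chemicals from DIV 7 until DIV 12. After fixation and MAP2/synaptophysin immunolabelling, synapses per neuron were quantified by automated imaging against DMSO.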

A short description of assay [7]: CCTE_Mundy_HCI_Cortical_Synap_Neur_Matur_NeuriteCount: CCTE's Synaptogenesis and Neurite Maturation Assay in rat cortical cells for Neurite Count, Mundy Lab (AID 2284222).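 Note: exposure from day 7 to day 12 in vitro with readout at day 12.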 In short, it runs like this: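 Rat cortical neurons, 96-well; AraC DIV 5; chemical + media change DIV 7; end DIV 12. Fix PFA/Hoechst, anti-MAP2 + anti-synaptophysin IF. HCI neurite count vs DMSO baseline.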

The nature of assay [8]: CCTE_Mundy_HCI_Cortical_Synap_Neur_Matur_CellBodySpotCount: CCTE's Synaptogenesis and Neurite Maturation Assay in rat cortical cells for Cell Body Spot Count, Mundy Lab (AID 2284223). In short, it runs like this: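 High-content imaging counts synaptophysin puncta on neuronal cell bodies per neuron after MAP2/synaptophysin immunostaining. Rat primary cortical cells, glia arrested with AraC at DIV 5, were exposed DIV 7–12; signal decrease measured against DMSO.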

Assay [9] is described as follows: CCTE_Mundy_HCI_hNP1_Pro_ResponderAvgInten: CCTE's Proliferation Assay in human neuroprogenitor cells, Mundy Lab (AID 2284224; active = hit-call score of the fitted dose curve at least 0.9, where 1 is the maximum;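 note: human neural progenitor cells hNP1 derived from WA09 embryonic stem cells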). An outline of the steps:
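Proliferation read as average intensity of BrdU-positive cells, imaged at 26.25 h post-dosing: chemical exposure started after 40–44 h culture, BrdU during final 4 h, paraformaldehyde fixation. Positive-direction fit relative to DMSO.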

The nature of assay [10]: UKN2_HCS_IMR90_cell_viability: Viability Assessment in the University of Konstanz (UKN) Leist Lab Neural Crest Cell Migration Assay in human induced IMR90 Pluripotent Stem Cells (UKN2) (AID 2284233).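 Note: cells exposed to compound for 24 h after a 24 h migration phase.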 In short, it runs like this:
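Viability read as calcein-AM fluorescence by high-content imaging, Hoechst co-stain, 30 min. Human iPSC (IMR90) neural crest cells had migrated 24 h into stopper-defined gaps before 24 h chemical exposure. Fitted bidirectionally relative to DMSO.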

Assay [11] is described as follows: BSK_BT_PBMCCytotoxicity: PBMC Cytotoxicity Assessment in the BioMAP Diversity Plus: BT Assay (AID 2284225).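 Note: PBMC viability measured by Alamar Blue dye reduction fluorescence.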 The conditions noted are these: primary human B cells with PBMC. An outline of the steps: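 Viability by Alamar Blue reduction (6 h, ex/em 546/580 nm) after 90 h culture of SEB/TSST-1-activated PBMC (20 ng/mL each) given compound 1 h before activation. DMSO served as baseline for curve fitting.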

Read-out in assay [12]: Secreted IgG (sIgG), gene 3500
The assay is described as follows: BSK_BT_sIgG: BioMAP Diversity Plus: BT Assay for Secreted IgG (sIgG) Biomarker Activity (AID 2284226). The conditions noted are these: primary human B cells with PBMC. In short, it runs like this: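 Cells (B cells with peripheral blood mononuclear cells) are dosed, cultured 24 h, then supernatant IgG is measured by ELISA. DMSO serves as negative control; curves are fitted for signal increase.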

Read-out in assay [13]: Interleukin 6 (IL6), IL6 (gene 3569)
The assay is described as follows: BSK_BT_xIL6: BioMAP Diversity Plus: BT Assay for Interleukin 6 (IL6) Biomarker Activity (AID 2284228). Conditions: primary human B cells with PBMC. An outline of the steps:
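Secreted IL-6 in the primary human B cell plus PBMC system, measured by Luminex at 24 h post-chemical, DMSO as baseline. Alamar Blue viability: 75,000 cells/well, chemical 1 h before SEB/TSST-1 (20 ng/mL each), 90 h, then 6 h dye.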

Read-out in assay [14]: Interleukin 17A (IL17A), IL17A (gene 3605)
The assay is described as follows: BSK_BT_xIL17A: BioMAP Diversity Plus: BT Assay for Interleukin 17A (IL17A) Biomarker Activity (AID 2284229). The conditions noted are these: primary human B cells with PBMC. An outline of the steps:
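Luminex xMAP quantification of secreted IL-17A after 24 h chemical exposure of a primary human B cell/PBMC co-culture. Signal increases fitted relative to DMSO negative control.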

Read-out in assay [15]: Tumor necrosis factor (Homo sapiens) (UniProt P01375)
Kind of assay: BSK_BT_xTNFa: BioMAP Diversity Plus: BT Assay for Tumor necrosis factor alpha (TNF-alpha) Biomarker Activity (AID 2284230). Conditions: primary human B cells with PBMC. In short, it runs like this:
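Read-out: Luminex xMAP quantitation of secreted TNF-alpha from a B cell/PBMC co-culture 24 h after compound addition. Signal analysed relative to DMSO vehicle, positive fitting direction.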

Assay [16] in a line: TAMU_PeakParms_SingleDonor1434_Chronotropy: Texas A&M University (TAMU) 1.5-hr Human Induced Pluripotent Stem Cell (iPSC)-derived Cardiomyocytes Calcium (Ca+2) Flux Assay for Cardiotoxicity: Chronotropy (changes in peak frequency) (AID 2284217). Conditions: actives raise or lower the signal. An outline of the steps:
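Beat rate, as mean Ca2+-flux peak frequency, was read from donor 1434 iPSC cardiomyocytes 90 min after exposure to 0.2–100 uM test chemical (0.5% DMSO). Wells that stopped beating were excluded; EC05 from bidirectional DMSO-referenced fitting.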

Tumor necrosis factor (Homo sapiens), sequence (P01375 whole entry, looked up): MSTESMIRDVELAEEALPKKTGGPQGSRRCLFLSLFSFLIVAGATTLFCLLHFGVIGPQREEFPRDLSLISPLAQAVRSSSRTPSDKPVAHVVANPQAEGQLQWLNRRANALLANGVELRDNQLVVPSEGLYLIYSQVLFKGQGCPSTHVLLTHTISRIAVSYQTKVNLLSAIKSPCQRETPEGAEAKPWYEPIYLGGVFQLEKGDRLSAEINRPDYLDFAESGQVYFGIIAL

For `COCCOCCOCCO`, the result in assay [1], in assay [2], in assay [3], in assay [4], in assay [5] and in assay [6] was inactive. For the same molecule, the outcome in assay [7], in assay [8], in [9] and in assay [10] was inactive.
`CS(=O)(=O)c1ccc(C2=C(c3ccccc3)C(=O)OC2)cc1`: the outcome in [11], in [12], in assay [13], in assay [14] and in assay [15] was inactive.
On to `C[C@@H]1CCN(C(=O)[C@H](CCCN=C(N)N)NS(=O)(=O)c2cccc3c2NC[C@H](C)C3)[C@@H](C(=O)O)C1`, for which the outcome in assay [11], in assay [12], in assay [13], in [14] and in [15] was inactive.
One may read the AC50 as the concentration giving half of the maximal activity seen. `COc1ccc(OC)c(N=Nc2c(O)ccc3ccccc23)c1`: the result in [11], in assay [13], in assay [14] and in assay [15] was inactive. Further, the AC50 in assay [12] is 9.86 µM (active).
In the case of `C=C(C)C(=O)OCCOCCOCCOC(=O)C(=C)C`, the result in [11], in assay [12], in assay [13], in assay [14] and in [15] was inactive.
In the case of `CCCCN(CCCC)C(=O)N(CCCC)CCCC`, the AC50 in [11] was 32.8 µM (active); in [12], 14.6 µM (active); in assay [13], 29 µM (active); in [14], 14.5 µM (active); in assay [15] it was 30.3 µM (active).
With `CN(C)CCOC(C)(c1ccccc1)c1ccccn1` (stereo not given), the molecule was called inactive in [1], in assay [2], in [3], in assay [4], in assay [5] and in [6]. Further, the outcome in [7], in assay [8] and in [9] was inactive.
For the molecule `CCCCCC(C=O)=Cc1ccccc1`, the result in assay [11], in assay [13], in [14] and in assay [15] was inactive. Further, the AC50 in assay [12] was 26.9 µM (active).
Regarding `CC(C)NCC(O)COc1ccc(CC(N)=O)cc1` (stereo not given), the result in assay [16] was inactive.
As for `CC(=O)Nc1ccc(C(=O)CCl)cc1`, the AC50 in assay [11] is 5.36 µM (active); in [12], 2.21 µM (active); in [13] it was 3.46 µM (active); in assay [14], 2.25 µM (active); in assay [15], 8.47 µM (active).
With `c1ccc2cc(Nc3ccc(Nc4ccc5ccccc5c4)cc3)ccc2c1`, the result in [11], in assay [12], in [14] and in assay [15] was inactive. Also, in assay [13], the AC50 is 1.12 µM (active).
